# Laboratory results: PubChem BioAssay (NCATS)
# A number with no mark means an inactive call. Results filed as inconclusive are left out. Entries that show only a call come without a potency. Activity calls are given as the source filed them. Unless noted, calls follow the shape of the dose curve; as a rule, active = well fitted curve in the direction sought with a large enough effect; inconclusive = small, poorly fitted or top-dose-only effect, or another doubt; inactive = no such curve, though single readings can be large; an effect the other way counts as inactive or inconclusive.
# Legend:
# [1] = target: Cytochrome P450 1A2 (Homo sapiens) (UniProt P05177); assay: p450-cyp1a2 (AID 410; calls by dose curve; also: potency is read from the fitted curve at half-maximal effect)
# Sequence of Cytochrome P450 1A2 (Homo sapiens) (P05177 whole entry, looked up): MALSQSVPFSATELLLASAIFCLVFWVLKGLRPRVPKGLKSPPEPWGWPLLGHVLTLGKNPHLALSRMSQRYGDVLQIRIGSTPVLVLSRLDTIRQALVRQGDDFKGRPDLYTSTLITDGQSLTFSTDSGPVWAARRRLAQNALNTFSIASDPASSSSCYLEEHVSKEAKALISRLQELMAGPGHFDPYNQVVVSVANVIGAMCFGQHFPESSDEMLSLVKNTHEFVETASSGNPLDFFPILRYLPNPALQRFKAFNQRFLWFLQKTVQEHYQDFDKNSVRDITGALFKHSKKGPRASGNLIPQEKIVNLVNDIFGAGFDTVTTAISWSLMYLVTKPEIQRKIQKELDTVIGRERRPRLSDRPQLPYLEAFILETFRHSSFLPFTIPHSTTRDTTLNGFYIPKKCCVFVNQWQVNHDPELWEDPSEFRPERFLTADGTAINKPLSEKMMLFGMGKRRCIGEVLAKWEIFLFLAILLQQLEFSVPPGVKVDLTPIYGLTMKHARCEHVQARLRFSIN
# Outline: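 Inhibition was calculated relative to 57 uM furafylline (full inhibition). The reaction used human CYP1A2 at 20nM with Luciferin-ME at its Km, 100uM, driven by an NADPH-regenerating system for 60 min at room temperature.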
# [2] = target: Glucocorticoid receptor (Homo sapiens) (UniProt P04150); assay: GR-GFP Redistribution (AID 450;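 active = compounds whose dose series gives a full or clear partial fitted curve of increased nuclear translocation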; also: potency is read from the fitted curve at half-maximal effect); settings: U2OS GR-GFP nuclear translocation, laser cytometry, 2 h
# Sequence of Glucocorticoid receptor (Homo sapiens) (P04150 whole entry, looked up, the tested form may be a part): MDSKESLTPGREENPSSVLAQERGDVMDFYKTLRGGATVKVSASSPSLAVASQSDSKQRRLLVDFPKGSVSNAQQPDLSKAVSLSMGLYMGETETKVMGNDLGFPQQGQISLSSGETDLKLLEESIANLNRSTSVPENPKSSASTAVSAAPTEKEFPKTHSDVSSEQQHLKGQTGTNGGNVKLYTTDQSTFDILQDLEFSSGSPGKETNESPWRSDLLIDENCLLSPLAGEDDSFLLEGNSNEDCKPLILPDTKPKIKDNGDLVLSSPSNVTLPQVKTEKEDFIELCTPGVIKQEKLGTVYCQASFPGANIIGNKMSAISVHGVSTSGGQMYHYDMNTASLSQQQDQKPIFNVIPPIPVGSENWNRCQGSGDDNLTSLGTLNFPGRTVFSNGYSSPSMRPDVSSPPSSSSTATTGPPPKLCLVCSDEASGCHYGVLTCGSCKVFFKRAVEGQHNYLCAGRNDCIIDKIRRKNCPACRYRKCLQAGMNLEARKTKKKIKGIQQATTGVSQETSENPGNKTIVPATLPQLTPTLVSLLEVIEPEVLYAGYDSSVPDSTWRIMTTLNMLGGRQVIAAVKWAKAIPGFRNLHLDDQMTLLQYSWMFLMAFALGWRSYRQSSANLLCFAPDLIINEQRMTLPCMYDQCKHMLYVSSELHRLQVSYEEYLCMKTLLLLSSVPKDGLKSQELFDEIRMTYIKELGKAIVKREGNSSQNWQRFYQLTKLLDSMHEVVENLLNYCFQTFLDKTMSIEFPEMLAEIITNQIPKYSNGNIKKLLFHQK
# [3] = target: Glucocorticoid receptor (Homo sapiens) (UniProt P04150); assay: GR-EFC Redistribution (AID 451; calls by dose curve; also: potency is read from the fitted curve at half-maximal effect); settings: CHO-K1 GR-EFC translocation, beta-gal luminescence, 2 h
# Outline: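 Translocation of GR-ED fusion to nuclear EA restores b-gal, read by luminescence after 1 h room-temperature detection. Engineered CHO-K1 biosensor cells, 1,000/well, exposed 2 h at 37 C to titrations up to 46 uM final.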
# [4] = target: Mitogen-activated protein kinase 10 (Mus musculus) (UniProt Q61831); assay: JNK3 AlphaScreen Assay (AID 530; active = well fitted curve in either direction with a large enough effect, not every such curve was filed as active;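 also: kinase came from lysate of stimulated human HepG2 cells; signal reports phosphorylation of biotinylated GST-cJun 1-79 at Ser73 with 10 µM ATP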)
# Outline: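 Room-temperature AlphaScreen kinase assay; pre-activated HepG2 lysate as JNK3 source, biotin-GST-cJun(1-79) substrate, 10 uM ATP, compound 15 min preincubation.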
# [5] = target: Cytochrome P450 2C9 (Homo sapiens) (UniProt P11712); assay: qHTS Assay for Inhibitors and Substrates of Cytochrome P450 2C9 (AID 883); also: nearly all actives have a fitted effect of over 60% in size
# Sequence of Cytochrome P450 2C9 (Homo sapiens) (P11712 whole entry, looked up): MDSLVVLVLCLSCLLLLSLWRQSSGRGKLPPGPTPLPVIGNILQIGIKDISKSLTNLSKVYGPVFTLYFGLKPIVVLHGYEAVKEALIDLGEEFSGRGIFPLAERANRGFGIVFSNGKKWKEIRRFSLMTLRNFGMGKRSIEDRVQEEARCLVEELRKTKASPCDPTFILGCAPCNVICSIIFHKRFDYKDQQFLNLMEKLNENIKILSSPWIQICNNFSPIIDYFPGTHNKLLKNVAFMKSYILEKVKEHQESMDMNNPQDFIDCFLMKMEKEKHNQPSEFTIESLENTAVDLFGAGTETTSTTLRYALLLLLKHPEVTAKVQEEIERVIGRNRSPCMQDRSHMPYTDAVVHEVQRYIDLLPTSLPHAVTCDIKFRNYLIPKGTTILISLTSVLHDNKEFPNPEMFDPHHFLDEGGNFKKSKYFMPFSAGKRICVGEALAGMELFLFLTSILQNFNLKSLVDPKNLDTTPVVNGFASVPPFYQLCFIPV
# Outline: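 Inhibition of CYP2C9 is scored as loss of luminescence, with 57uM sulphaphenazole defining 100% inhibition. Substrate Luciferin-H is used at 100uM, equal to its KM; enzyme at 10nM in 25mM KPO4, 60 min at 37C with NADPH regeneration.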
# [6] = target: Cytochrome P450 2D6 (Homo sapiens) (UniProt P10635); assay: qHTS Assay for Inhibitors and Substrates of Cytochrome P450 2D6 (AID 891); also: nearly all actives have a fitted effect of over 60% in size; also: potency is read from the fitted curve at half-maximal effect;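 as to activity change, negative = inhibition: luciferin methyl ether substrate demethylated by CYP2D6 with NADPH regeneration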
# Sequence of Cytochrome P450 2D6 (Homo sapiens) (P10635 whole entry, looked up): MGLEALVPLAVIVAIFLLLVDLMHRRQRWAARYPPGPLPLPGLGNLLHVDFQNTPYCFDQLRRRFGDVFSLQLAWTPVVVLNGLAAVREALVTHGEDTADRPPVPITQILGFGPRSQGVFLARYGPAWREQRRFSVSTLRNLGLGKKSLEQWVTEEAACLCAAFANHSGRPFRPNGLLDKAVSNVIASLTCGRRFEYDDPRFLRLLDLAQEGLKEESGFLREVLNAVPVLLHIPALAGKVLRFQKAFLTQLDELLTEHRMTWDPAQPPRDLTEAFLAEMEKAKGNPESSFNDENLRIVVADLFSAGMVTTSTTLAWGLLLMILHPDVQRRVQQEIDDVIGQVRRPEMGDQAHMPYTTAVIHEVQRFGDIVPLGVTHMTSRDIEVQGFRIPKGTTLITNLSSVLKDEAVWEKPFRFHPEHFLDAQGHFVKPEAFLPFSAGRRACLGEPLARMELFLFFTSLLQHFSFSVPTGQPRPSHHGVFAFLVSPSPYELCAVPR
# Outline: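 Human CYP2D6 (5 nM) with 30 uM Luciferin-ME EGE (at Km) in 100 mM KPO4, compound preincubated 10 min, then NADPH regeneration system for 60 min at room temperature. Luciferin read by luminescence; normalized to 1.43 uM quinidine.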
# [7] = target: Ubiquitin carboxyl-terminal hydrolase 1 (Homo sapiens) (UniProt O94782); assay: Inhibitors of USP1/UAF1: Pilot qHTS (AID 504865);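 also: rhodamine fluorescence freed from ubiquitin-rhodamine substrate followed over time; top concentration of the series differs between compounds; nearly all actives have a fitted effect of over 35% in size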
# Outline: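 Kinetic fluorescence assay: 1nM USP1/UAF1, 15 min compound preincubation, then 150nM Ub-Rho; 480/540 nm.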
# [8] = target: DNA dC->dU-editing enzyme APOBEC-3G (Homo sapiens) (UniProt Q9HC16); assay: qHTS for inhibitors of Vif-A3G interactions: Validation (AID 588379)
# Outline: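 HeLa cells stably expressing Vif and A3G-eYFP, 700 cells/well, incubated overnight at 37 deg C, then exposed to compound overnight at 37 deg C. Inhibition of Vif-mediated degradation read as increased yellow fluorescence (Ex 488/Em 500-530) by laser-scanning cytometry.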
# [9] = tested on: Zika virus NS2B-NS3 protease; assay: Primary screen GU AMC qHTS for Zika virus inhibitors (AID 1347154); also: nearly all actives have a fitted effect of over 70% in size
# Outline: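 Fluorogenic AMC-substrate cleavage by noncovalent NS2B-NS3 protease complex (25 nM, pH 8.0 Tris buffer with Tween 20) followed for 15 minutes at room temperature (~20% conversion). Percent inhibition from ex340/em450 signal change, fitted by 4-parameter Hill equation.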
# [10] = Primary qHTS for small molecule stabilizers of the endoplasmic reticulum resident proteome: Secreted ER Calcium Modulated Protein (SERCaMP) assay (AID 1508630)
# Outline: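 GLuc-SERCaMP-expressing SH-SY5Y cells, pretreated 16 h with compound, are challenged with thapsigargin to empty ER calcium stores; after 4 h, coelenterazine is added directly to the medium and luminescence is imaged.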
# [11] = NFAT Signaling Pathway (AID 444; active = well fitted curve in either direction with a large enough effect, not every such curve was filed as active;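 also: carbachol stimulus at about its EC50 of 1 µM final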); settings: Jurkat NFAT-bla M1, carbachol, beta-lactamase ratio, 5 h; at 38 µM (top of the series)
# Outline: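 Read-out: CCF4 FRET ratio (460 nm/530 nm) after 1 h RT dye loading, used for %activity and AC50 from titration series. Cells: Jurkat NFAT-β-lactamase/M1 line, treated with compound plus 1 uM carbachol for 5 h, 37 °C.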
# [12] = Stat Signaling Pathway (AID 446; active = well fitted curve in either direction with a large enough effect, not every such curve was filed as active;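 also: ME-180 cervical cancer cells given 40 pM IL-6 alongside compound; SIE-controlled beta-lactamase reporter measured as 460/530 nm FRET emission ratio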)
# Outline: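 Screening format detects activators and inhibitors alike: ME-180 SIE-bla cells stimulated at 40 pM IL-6 for 5 hrs with compound, then dual-emission beta-lactamase read at 405 nm excitation.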
# [13] = target: 3',5'-cyclic-AMP phosphodiesterase 4B (Homo sapiens) (UniProt Q07343); assay: qHTS Assay for Inhibitors of PDE-IV (AID 607; active = well fitted activation curve with a large enough effect in the main read-out, with a control signal flat, not every such curve was filed as active)
# Sequence of 3',5'-cyclic-AMP phosphodiesterase 4B (Homo sapiens) (Q07343 whole entry, looked up): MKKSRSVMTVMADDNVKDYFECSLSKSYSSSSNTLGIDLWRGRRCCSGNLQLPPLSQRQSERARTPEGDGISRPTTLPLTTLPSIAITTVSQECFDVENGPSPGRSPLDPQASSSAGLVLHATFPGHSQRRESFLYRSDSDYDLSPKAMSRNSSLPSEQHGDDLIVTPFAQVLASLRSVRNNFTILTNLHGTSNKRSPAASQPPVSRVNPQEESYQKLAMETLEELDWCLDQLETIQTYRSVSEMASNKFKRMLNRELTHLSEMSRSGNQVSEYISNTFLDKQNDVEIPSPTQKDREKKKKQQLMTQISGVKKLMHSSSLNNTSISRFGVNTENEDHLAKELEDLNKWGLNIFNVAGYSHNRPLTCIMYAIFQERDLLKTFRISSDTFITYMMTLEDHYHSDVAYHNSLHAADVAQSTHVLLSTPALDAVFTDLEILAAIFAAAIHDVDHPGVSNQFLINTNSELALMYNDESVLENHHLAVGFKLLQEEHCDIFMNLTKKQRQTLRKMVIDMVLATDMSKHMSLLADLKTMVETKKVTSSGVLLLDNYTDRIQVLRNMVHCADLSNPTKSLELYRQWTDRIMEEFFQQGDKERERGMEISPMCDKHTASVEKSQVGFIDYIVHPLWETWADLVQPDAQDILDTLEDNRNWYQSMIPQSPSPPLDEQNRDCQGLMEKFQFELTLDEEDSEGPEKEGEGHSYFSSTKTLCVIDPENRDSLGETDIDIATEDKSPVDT
# Outline: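 The readout is membrane depolarisation from a cAMP-sensing CNG channel, detected with a potential dye at ex 535/em 590. Cells were HEK293-derived (endogenous PDE-IV) at 1000 cells/well, titrated up to 22.9 uM final.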
# [14] = target: Guanine nucleotide-binding protein G(i) subunit alpha-1 (Homo sapiens) (UniProt P63096); assay: qHTS Assay for Inhibitors of RGS12 GoLoco Motif Activity (Green Fluorophore) (AID 879);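 also: negative values mean loss of peptide binding seen as reduced polarization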
# Sequence of Guanine nucleotide-binding protein G(i) subunit alpha-1 (Homo sapiens) (P63096 whole entry, looked up): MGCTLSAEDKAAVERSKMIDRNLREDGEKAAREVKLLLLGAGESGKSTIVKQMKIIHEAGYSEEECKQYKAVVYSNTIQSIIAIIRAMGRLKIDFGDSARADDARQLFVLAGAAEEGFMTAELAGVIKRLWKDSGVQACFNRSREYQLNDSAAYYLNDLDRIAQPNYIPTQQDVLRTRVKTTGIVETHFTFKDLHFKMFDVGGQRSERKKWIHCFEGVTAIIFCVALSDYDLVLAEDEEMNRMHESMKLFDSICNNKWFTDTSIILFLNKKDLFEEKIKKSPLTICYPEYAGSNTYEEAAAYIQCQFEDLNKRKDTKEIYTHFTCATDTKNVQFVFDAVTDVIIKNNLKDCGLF
# Outline: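 Fluorescence polarization assay: 50 nM Gαi1 with 10 nM FITC-labeled RGS12 GoLoco peptide in 10 mM Tris pH 7.5, 150 mM NaCl, 0.1 mM GDP, 0.05% NP40, 10 min at room temperature with compound.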
# [15] = qHTS Assay for Identification of Small Molecule Agonists for Thrombopoietin (TPO) Signaling Pathway (AID 917)
# Outline: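 We measured Glycoprotein IIb promoter–luciferase output in IL-3-starved Ba/F3 murine cells expressing the human TPO receptor after 24 hrs at 37 C with compounds and 26 pM TPO.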
# [16] = target: Muscarinic acetylcholine receptor M1 (Rattus norvegicus) (UniProt P08482); assay: qHTS Assay for Antagonists of Acetylcholine Muscarinic M1 Receptor: Kinetic Measurement of Intracellular Calcium Response (AID 943);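 also: Fluo-4 calcium signal as peak divided by basal fluorescence over 4 min; nearly all actives have a fitted effect of over 75% in size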
# Sequence of Muscarinic acetylcholine receptor M1 (Rattus norvegicus) (P08482 whole entry, looked up): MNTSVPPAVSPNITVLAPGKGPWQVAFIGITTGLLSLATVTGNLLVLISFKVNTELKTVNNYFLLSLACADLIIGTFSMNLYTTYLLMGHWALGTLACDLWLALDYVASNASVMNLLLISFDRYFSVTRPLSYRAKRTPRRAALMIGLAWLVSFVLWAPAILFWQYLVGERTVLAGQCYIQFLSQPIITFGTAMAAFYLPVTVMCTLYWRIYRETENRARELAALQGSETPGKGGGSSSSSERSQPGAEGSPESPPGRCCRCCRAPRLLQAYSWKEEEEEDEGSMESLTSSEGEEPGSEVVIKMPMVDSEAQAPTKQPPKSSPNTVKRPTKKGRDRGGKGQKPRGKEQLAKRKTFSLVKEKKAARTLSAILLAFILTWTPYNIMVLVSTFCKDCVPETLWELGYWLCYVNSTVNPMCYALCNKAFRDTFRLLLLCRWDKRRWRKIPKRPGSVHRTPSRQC
# Outline: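 Intracellular calcium flux, recorded with Fluo-4 in a kinetic plate reader, served as signal; the response to carbachol at EC80 (100 nM final) was taken as maximal over minimal fluorescence after a 10 min compound pre-incubation in rat M1-CHO cells.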
# [17] = target: Muscarinic acetylcholine receptor M1 (Rattus norvegicus) (UniProt P08482); assay: qHTS Assay for Antagonists of Acetylcholine Muscarinic M1 Receptor: Measurement of IP-One Response (AID 944); also: nearly all actives have a fitted effect of over 75% in size
# Outline: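 Steps: plate transfected CHO-M1 cells overnight; add test compound, 10 min; add carbachol (200 nM, EC80) in stimulation buffer with LiCl; incubate 30 min; add labelled IP1 tracer and anti-IP1 antibody in lysis buffer; read HTRF after 10 min.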
# [18] = target: Pyruvate kinase (Leishmania mexicana) (UniProt Q27686); assay: qHTS Validation Assay for Inhibitors of Leishmania Mexicana Pyruvate Kinase (AID 945)
# Outline: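 LmPYK E451W 0.2 nM; 0.5 mM PEP, 0.1 mM ADP, 7 mM MgCl2, 50 mM KCl, imidazole pH 7.2, 0.01% Tween 20, 0.05% BSA; 1 h RT; PKLight luminescence; DMSO-normalized.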
# [19] = target: Alpha-galactosidase A (Homo sapiens) (UniProt P06280); assay: Counterscreen for Glucocerebrosidase Inhibitors: qHTS Assay for Human alpha-Galactosidase at pH 4.5 (AID 992)
# Sequence of Alpha-galactosidase A (Homo sapiens) (P06280 whole entry, looked up): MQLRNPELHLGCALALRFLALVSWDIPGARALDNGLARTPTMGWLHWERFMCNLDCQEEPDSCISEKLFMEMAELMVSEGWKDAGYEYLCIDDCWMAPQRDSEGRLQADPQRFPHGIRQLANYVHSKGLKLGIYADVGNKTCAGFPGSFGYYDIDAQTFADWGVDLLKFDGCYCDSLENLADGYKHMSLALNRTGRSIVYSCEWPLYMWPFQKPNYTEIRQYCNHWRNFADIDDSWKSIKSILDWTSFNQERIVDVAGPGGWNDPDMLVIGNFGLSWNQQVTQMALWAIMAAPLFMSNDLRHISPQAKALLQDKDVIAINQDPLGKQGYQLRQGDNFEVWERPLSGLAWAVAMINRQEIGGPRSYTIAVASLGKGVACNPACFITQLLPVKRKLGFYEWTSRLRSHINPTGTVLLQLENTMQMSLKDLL
# Outline: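 Concentration-response curves (0.7 nM to 77 uM final) were modeled with the Hill equation to give AC50. Reactions: 2 nM enzyme, 80 uM fluorogenic alpha-galactoside, pH 4.5 citric acid buffer, 20 min, room temperature.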
# [20] = target: Alpha-galactosidase (Coffea arabica) (UniProt Q42656); assay: Counterscreen for Glucocerebrosidase Inhibitors: qHTS Assay for Coffee Bean alpha-Galactosidase at pH 5.9 (AID 998)
# Sequence of Alpha-galactosidase (Coffea arabica) (Q42656 whole entry, looked up): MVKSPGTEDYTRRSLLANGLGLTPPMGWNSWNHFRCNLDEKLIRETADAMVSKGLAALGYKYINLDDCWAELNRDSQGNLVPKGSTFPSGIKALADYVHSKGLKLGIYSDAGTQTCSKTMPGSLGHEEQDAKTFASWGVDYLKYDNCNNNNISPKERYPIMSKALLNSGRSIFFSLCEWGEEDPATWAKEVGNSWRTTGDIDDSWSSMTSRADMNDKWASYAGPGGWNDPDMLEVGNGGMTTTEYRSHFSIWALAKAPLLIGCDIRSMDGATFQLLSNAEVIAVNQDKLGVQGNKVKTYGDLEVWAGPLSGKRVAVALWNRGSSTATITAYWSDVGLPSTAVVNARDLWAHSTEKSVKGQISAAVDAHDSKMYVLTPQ
# Outline: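 Compounds were titrated from 0.7 nM to 77 uM against green coffee bean alpha-galactosidase (2 nM) using 80 uM fluorogenic 4-methylumbelliferyl substrate. After 20 min at room temperature, reactions were stopped at pH 10 and read by fluorescence.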
# [21] = target: Rap guanine nucleotide exchange factor 3 (Homo sapiens) (UniProt O95398); assay: Confirmatory qHTS for antagonist of cAMP-regulated guanine nucleotide exchange factor 3 (EPAC1) (AID 1645880); also: nearly all actives have a fitted effect of over 55% in size
# Outline: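 Nucleotide exchange uses 100 nM EPAC1, 250 nM RAP1B-BODIPY-GDP and 50 uM GDP, with compounds in a concentration-titration series. After 5 min at room temperature, fluorescence (480 nm ex/540 nm em) is read every 5 min for 30 min. Data are normalized to control ATA and DMSO.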
# [22] = target: Rap guanine nucleotide exchange factor 3 (Homo sapiens) (UniProt O95398); assay: Confirmatory qHTS for agonist of cAMP-regulated guanine nucleotide exchange factor 3 (EPAC1) (AID 1645881);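 also: EPAC1 catalysed release of BODIPY-GDP from Rap1B seen as fluorescence loss; nearly all actives have a fitted effect of over 75% in size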
# [23] = target: Rap guanine nucleotide exchange factor 4 (Homo sapiens) (UniProt Q8WZA2); assay: Confirmatory qHTS for agonist of cAMP-regulated guanine nucleotide exchange factor 4 (EPAC2) (AID 1645884);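 also: nucleotide exchange releases bodipy-GDP from Rap1 and this lowers its fluorescence; nearly all actives have a fitted effect of over 65% in size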
# [24] = target: Rap guanine nucleotide exchange factor 4 (Homo sapiens) (UniProt Q8WZA2); assay: Confirmatory qHTS for antagonist of cAMP-regulated guanine nucleotide exchange factor 4 (EPAC2) (AID 1645885); also: nearly all actives have a fitted effect of over 25% in size
# [25] = AP1 Signaling Pathway (AID 357; active = well fitted curve in either direction with a large enough effect, not every such curve was filed as active;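 also: ME-180 reporter cells stimulated with EGF at its EC50 level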)
# Outline: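 Modulation of EGF-driven AP-1 transcription was assessed with a beta-lactamase reporter in ME-180 cells. Compound and EC50 EGF were co-incubated 5 hours at 37 °C before 2.5-hour CCF4 loading at room temperature and dual-emission reading.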
# [26] = target: Cytochrome P450 3A4 (Homo sapiens) (UniProt P08684); assay: qHTS Assay for Activators of Cytochrome P450 3A4 (AID 885); also: nearly all actives have a fitted effect of over 65% in size
# Outline: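 Steps: enzyme/substrate mix dispensed; compound added, 10 min RT; NADPH regeneration solution added, 60 min RT; luciferin detection buffer stops reaction; 20 min later luminescence measured.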
# [27] = target: Cytochrome P450 2C19 (Homo sapiens) (UniProt P33261); assay: qHTS Assay for Inhibitors and Substrates of Cytochrome P450 2C19 (AID 899); also: nearly all actives have a fitted effect of over 60% in size
# Outline: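 5nM enzyme + 10uM Luciferin-H EGE (=KM), 50mM KPO4; cpd pin-transferred, 10 min 37C; NADPH regen, 60 min 37C; stopped w/ luciferin detection reagent, 20 min; luminescence. Normalized to 57uM ketoconazole (AC100).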
# [28] = target: Alpha-galactosidase (Coffea arabica) (UniProt Q42656); assay: Counterscreen for Glucocerebrosidase Inhibitors: qHTS Assay for Coffee Bean alpha-Galactosidase at pH 4.5 (AID 957)
# Outline: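 AC50 values derive from Hill-equation modeling of concentration-response data, normalized to no-enzyme and full-activity controls. The pH 4.5 citrate assay used 2 nM coffee bean enzyme and 80 uM fluorogenic substrate for 20 min.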
compound,measurement,setting,value
Cn1cc(C(=O)C(=O)N[C@H]2CN3CCC2CC3)c2ccccc21,Potency,[1],15.8 µM (active)
same,Potency,[2],> 46 µM
same,Potency,[3],> 46 µM
same,outcome,[4],inactive
same,Potency,[5],inactive
same,Potency,[6],0.0631 µM (active)
same,Potency,[7],inactive
same,Potency,[8],inactive
same,Potency,[9],inactive
same,Potency,[10],inactive
CC(C)(C)c1o[nH]c(=O)c1C[C@H](N)C(=O)O,Potency,[1],inactive
same,"activity change, negative = inhibition",[11],-2.55%
same,outcome,[12],inactive
same,Potency,[3],> 46 µM
same,outcome,[4],inactive
same,Potency,[13],inactive
same,outcome,[14],inactive
same,Potency,[6],inactive
same,outcome,[15],inactive
same,Potency,[16],inactive
same,Potency,[17],inactive
same,outcome,[18],inactive
same,outcome,[19],inactive
same,outcome,[20],inactive
same,Potency,[8],inactive
same,Potency,[9],inactive
same,Potency,[10],inactive
CN1Cc2ccccc2[C@@H]2c3cccc4[nH]cc(c34)C[C@H]21,Potency,[3],> 46 µM
same,Potency,[9],inactive
same,Potency,[10],inactive
same,Potency,[21],inactive
same,outcome,[22],inactive
same,outcome,[23],inactive
same,Potency,[24],inactive
COc1ccc(CNC(=O)/C=C\c2ccc3[nH]cc(CCN(C)C)c3c2)cc1,outcome,[25],inactive
same,Potency,[1],inactive
same,"activity change, negative = inhibition",[11],-13.5%
same,outcome,[12],inactive
same,Potency,[2],> 46 µM
same,Potency,[3],> 46 µM
same,outcome,[4],inactive
same,Potency,[13],inactive
same,outcome,[14],inactive
same,Potency,[5],inactive
same,Potency,[26],inactive
same,Potency,[6],inactive
same,Potency,[27],inactive
same,outcome,[15],inactive
same,Potency,[17],inactive
same,outcome,[18],inactive
same,outcome,[28],inactive
same,outcome,[19],inactive
same,outcome,[20],inactive
same,Potency,[9],inactive
same,Potency,[10],inactive
